8 molecules from PubChem BioAssay (Tox21) can be followed below.

Where “and” joins values, the source holds several entries; their conditions need not be identical. Equal values may be shown once. Inconclusive results are not listed. A structure can be active in one record and inactive in another. Calls of active or inactive are those of the source. Unless noted, calls follow the shape of the dose curve; as a rule, active = well fitted curve in the direction sought with a large enough effect in the repeat runs; inconclusive = weak or mixed curves; inactive = no such curve, though single readings can be large; an effect the other way counts as inactive or inconclusive.

Experiment [1] is described as follows: qHTS assay to identify small molecule antagonists of the estrogen related receptor (ERR) signaling pathway from Tox21 library - cell viability counter screen (AID 1224834). Also: nearly all actives have a fitted effect of over 30% in size. Also: potency is read from the fitted curve at half-maximal effect. The essentials:
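Seeded ERR cells were rested 6 h at 37 C/5% CO2 before compounds, positive and negative controls or DMSO were added. Incubation continued for 17.5 h, and viability was then quantified by CellTiter-Fluor fluorescence.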

Experiment [2] addresses Luciferin 4-monooxygenase (Photinus pyralis) (UniProt P08659). In words: qHTS assay to identify small molecule inhibitors of firefly luciferase (AID 1224835). Also: series mostly up to about 120 µM; nearly all actives have a fitted effect of over 25% in size. The procedure, abridged:
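Quantitative HTS format; KM concentrations of both substrates. Purified P. pyralis FLuc activity quantified from luminescence images.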

A short description of experiment [3]: qHTS assay to identify small molecule agonists of the constitutive androstane receptor (CAR) signaling pathway - cell viability counter screen (AID 1224836). Also: nearly all actives have a fitted effect of over 45% in size. Also: potency is read from the fitted curve at half-maximal effect. As to viability change, negative = cytotoxic: series mostly up to about 92 µM. The essentials:
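23 h treatment, 37 C, 5% CO2. Cell line: HepG2 stably expressing hCAR with a CYP2B6-2.2kb construct. Co-treatment: PK11195, 0.75 uM final. Read-out: CellTiter-Fluor fluorescence intensity.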

Experiment [4] is described as follows: qHTS assay to identify small molecule antagonists of the constitutive androstane receptor (CAR) signaling pathway - cell viability counter screen (AID 1224837). Also: series mostly up to about 92 µM; nearly all actives have a fitted effect of over 45% in size. The essentials:
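To flag cytotoxic false antagonists, HepG2 hCAR/CYP2B6-2.2kb cells were treated 23 hr with 15-concentration compound series and 50 nM CITCO at 37 C/5% CO2; CellTiter-Fluor fluorescence was the measured end point.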

Experiment [5] can be described thus: qHTS RealTime-Glo MT Cell Viability Assay in HepG2 cells - 24 hour (AID 1224867). Also: nearly all actives have a fitted effect of over 50% in size. Also: potency is read from the fitted curve at half-maximal effect. The procedure, abridged: (§1)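 HepG2 cells (600/well) were dispensed with RealTime-Glo reagents, incubated 5 h at 37 °C, then treated with compounds in DMSO for up to 40 h. Nonlytic NanoLuc luminescence reflecting viable cells was read at each stated time point.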
A short description of experiment [6]: qHTS RealTime-Glo MT Cell Viability Assay in HEK293 cells - 32 hour (AID 1224868). Also: nearly all actives have a fitted effect of over 50% in size. Also: potency is read from the fitted curve at half-maximal effect. As to activity change, negative = cytotoxic: top concentration of the series differs between compounds. The procedure, abridged:
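HEK293 cells seeded with NanoLuc/prosubstrate reagent, rested 5 h at 37 C, then dosed and kept at 37 C up to 40 h. Nonlytic real-time luminescence from viable cells read at 0, 8, 16, 24, 32 and 40 h.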

A short description of experiment [7]: A CellTox Green Cytotoxicity Assay to monitor cytotoxicity in HepG2 cells - 24 hour (AID 1224878). Also: nearly all actives have a fitted effect of over 45% in size. Also: potency is read from the fitted curve at half-maximal effect. The procedure, abridged:
(§2)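 Measurements at 0, 8, 16, 24, 32 and 40 h of treatment captured CellTox Green fluorescence in HepG2 cells that had been co-plated with reagent and preincubated 5 h at 37 C/5% CO2.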

The nature of experiment [8]: A CellTox Green Cytotoxicity Assay to monitor cytotoxicity in HepG2 cells - 40 hour (AID 1224879). Also: nearly all actives have a fitted effect of over 40% in size. Also: potency is read from the fitted curve at half-maximal effect. The procedure, abridged: as §2
Experiment [9] can be described thus: A CellTox Green Cytotoxicity Assay to monitor cytotoxicity in HEK293 cells - 8 hour (AID 1224884). Also: nearly all actives have a fitted effect of over 35% in size. Also: potency is read from the fitted curve at half-maximal effect. The procedure, abridged: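 Tox21 screen in HEK293: membrane-impermeant cyanine dye fluoresces on binding dead-cell DNA; compound pinned 5 h post-seeding, plates held at 37 C, signal read repeatedly through 40 h.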
The nature of experiment [10]: qHTS RealTime-Glo MT Cell Viability Assay in HepG2 cells - 16 hour (AID 1224885). Also: nearly all actives have a fitted effect of over 50% in size. Also: potency is read from the fitted curve at half-maximal effect. The procedure, abridged:
as §1

The nature of experiment [11]: qHTS assay to identify small molecule agonists of the sonic hedgehog signaling (Shh) pathway - cell viability counter screen (AID 1259366). Also: nearly all actives have a fitted effect of over 50% in size. Also: potency is read from the fitted curve at half-maximal effect. The essentials: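 In quantitative high-throughput format, 3T3 Gli1-Luc cells were exposed to compounds for 24hr and multiplexed for viability using CellTiter-Fluor, incubated 1hr at 37C before the fluorescence read.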
A short description of experiment [12]: qHTS assay to identify small molecule antagonists of the sonic hedgehog signaling (Shh) pathway - cell viability counter screen (AID 1259367). Also: nearly all actives have a fitted effect of over 55% in size. Also: potency is read from the fitted curve at half-maximal effect. The essentials:
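Conditioned medium drove Shh signaling in 3T3 Gli1-Luc cells exposed to compounds at 37C and 5% CO2. Viability was determined from CellTiter-Fluor fluorescence, with reagent incubated 1 hr after 23 hr of treatment.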

Experiment [13] concerns the target Estrogen receptor (Homo sapiens) (UniProt P03372). In words: qHTS assay to identify small molecule agonists of the estrogen receptor alpha (ER-alpha) signaling pathway in the presence of an antagonist (AID 1259383; calls by dose curve; also: top concentration of the series differs between compounds; nearly all actives have a fitted effect of over 15% in size). The procedure, abridged: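 Quantitative HTS confirmation: compounds titrated at 15 concentrations onto estrogen-deprived VM7Luc4E2 cells carrying a four-ERE luciferase construct, with ICI-182,780 present at 10.0nM final. Signal is luminescence after 22hr exposure.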

Experiment [14] can be described thus: qHTS assay to identify small molecule agonists of the estrogen receptor alpha (ER-alpha) signaling pathway in the presence of an antagonist - cell viability counter screen (AID 1259386).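 Also: series mostly up to about 92 µM; cells exposed to compounds for 22 h at 37 °C before the viability read; nearly all actives have a fitted effect of over 30% in size.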 The essentials:
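The test measures whether compounds kill ER-alpha reporter cells (VM7Luc4E2) under antagonist co-treatment (ICI-182,780, 10.0nM). Fluorescence from CellTiter-Fluor is read after a 22hr exposure.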

The nature of experiment [15]: qHTS assay to identify small molecule antagonists of the TGF-beta/Smad signaling pathway - cell viability counter screen (AID 1346824). Also: nearly all actives have a fitted effect of over 50% in size. The essentials: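 SBE-bla HEK 293T cells were plated overnight at 37 C, then given compounds in DMSO plus TGF-beta1 (added as 0.25 ng/mL solution) for 5 hr. After the bla read, CellTiter-Glo was added to the same wells and luminescence read after 30 min at room temperature.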

The nature of experiment [16]: qHTS assay to identify small molecule agonists of the TGF-beta/Smad signaling pathway - cell viability counter screen (AID 1346829). Also: top concentration of the series differs between compounds; nearly all actives have a fitted effect of over 45% in size. The procedure, abridged:
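SBE-bla HEK 293T cells plated overnight, compound exposure 5 hr at 37 C. Viability read in the same wells by CellTiter-Glo luminescence after 30 min at room temperature, following the beta-lactamase read.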

The target of experiment [17] is Cytochrome P450 2C9 (Homo sapiens) (UniProt P11712). In words: Cytochrome P450 Family 2 Subfamily C Member 9 (CYP2C9) small molecule antagonists: luciferase reporter qHTS assay (AID 1671198). Also: nearly all actives have a fitted effect of over 50% in size. Also: potency is read from the fitted curve at half-maximal effect. The essentials:
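CYP2C9 activity was measured with a P450-Glo proluciferin substrate. Enzyme–substrate mix was held with compound for 10 min at room temperature, then NADPH regeneration solution was added for 1 h at 37C. Luciferin product was read as luminescence.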

For experiment [18], the target named is Nuclear receptor subfamily 1 group I member 2 (Homo sapiens) (UniProt O75469). In words: Human pregnane X receptor (PXR) small molecule agonists, qHTS assay (AID 1346982). Also: nearly all actives have a fitted effect of over 35% in size. Also: potency is read from the fitted curve at half-maximal effect. The procedure, abridged: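 Stable HepG2 line reporting PXR-mediated CYP3A4 expression via luciferase. Treatment: 24 hr with compounds in DMSO at 37 C. Detection: ONE-Glo luminescence.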

Experiment [19] concerns the target Cytochrome P450 2C19 (Homo sapiens) (UniProt P33261). The experiment in a line: Cytochrome P450 Family 2 Subfamily C Member 19 (CYP2C19) small molecule antagonists: luciferase reporter qHTS assay (AID 1671197). Also: nearly all actives have a fitted effect of over 65% in size. Also: potency is read from the fitted curve at half-maximal effect. The essentials:
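P450-Glo CYP2C19 system: enzyme-substrate mix with compound 10 min at room temperature, then NADPH regeneration solution, 1 h at 37C. Proluciferin-to-luciferin conversion detected by luminescence after 20 min with detection reagent; ketoconazole as positive control.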

Experiment [20] deals with Retinoic acid receptor RXR-alpha (Homo sapiens) (UniProt P19793). The experiment in a line: qHTS assay to identify small molecule agonists of the RXR signaling pathway (AID 1159527; calls by dose curve; also: nearly all actives have a fitted effect of over 35% in size). The procedure, abridged: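 Using 9-cis retinoic acid as the reference agonist, chemicals were tested in HEK 293T cells […] for 16 hr; substrate loading lasted 2 hr at room temperature.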
% is scaled to controls: 0 for no effect and ±100 for the full control effect.

Chain of Cytochrome P450 2C19 (Homo sapiens) (P33261 whole entry, looked up): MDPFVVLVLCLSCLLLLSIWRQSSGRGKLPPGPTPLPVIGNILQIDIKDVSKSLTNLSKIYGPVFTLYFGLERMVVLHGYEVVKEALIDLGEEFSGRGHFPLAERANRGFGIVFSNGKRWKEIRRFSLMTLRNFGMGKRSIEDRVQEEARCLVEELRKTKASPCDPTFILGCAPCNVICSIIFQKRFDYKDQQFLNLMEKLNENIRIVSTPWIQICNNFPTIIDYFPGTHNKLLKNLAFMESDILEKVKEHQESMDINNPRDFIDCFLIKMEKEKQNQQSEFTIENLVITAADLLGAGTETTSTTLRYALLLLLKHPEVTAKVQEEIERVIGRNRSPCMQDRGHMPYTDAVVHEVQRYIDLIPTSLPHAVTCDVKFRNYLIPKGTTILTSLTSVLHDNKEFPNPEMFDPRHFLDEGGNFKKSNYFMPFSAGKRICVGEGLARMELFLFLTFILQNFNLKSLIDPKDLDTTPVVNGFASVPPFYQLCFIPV
Chain of Estrogen receptor (Homo sapiens) (P03372 whole entry, looked up): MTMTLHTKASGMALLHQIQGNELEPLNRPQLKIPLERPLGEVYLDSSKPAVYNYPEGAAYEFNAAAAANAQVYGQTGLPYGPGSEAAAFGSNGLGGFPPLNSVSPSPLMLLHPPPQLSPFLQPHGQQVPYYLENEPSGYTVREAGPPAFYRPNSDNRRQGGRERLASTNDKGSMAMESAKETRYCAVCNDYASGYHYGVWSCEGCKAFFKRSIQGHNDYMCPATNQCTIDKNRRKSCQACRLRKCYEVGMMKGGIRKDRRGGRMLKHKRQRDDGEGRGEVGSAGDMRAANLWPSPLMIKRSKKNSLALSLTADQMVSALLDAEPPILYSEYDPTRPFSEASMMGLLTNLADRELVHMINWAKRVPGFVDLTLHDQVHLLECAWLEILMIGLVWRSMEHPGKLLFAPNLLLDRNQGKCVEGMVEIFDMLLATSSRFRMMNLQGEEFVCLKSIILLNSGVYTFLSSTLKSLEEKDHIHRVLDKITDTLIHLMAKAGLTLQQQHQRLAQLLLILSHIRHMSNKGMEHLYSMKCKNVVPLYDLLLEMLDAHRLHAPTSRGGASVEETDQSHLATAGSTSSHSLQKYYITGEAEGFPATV
Chain of Cytochrome P450 2C9 (Homo sapiens) (P11712 whole entry, looked up): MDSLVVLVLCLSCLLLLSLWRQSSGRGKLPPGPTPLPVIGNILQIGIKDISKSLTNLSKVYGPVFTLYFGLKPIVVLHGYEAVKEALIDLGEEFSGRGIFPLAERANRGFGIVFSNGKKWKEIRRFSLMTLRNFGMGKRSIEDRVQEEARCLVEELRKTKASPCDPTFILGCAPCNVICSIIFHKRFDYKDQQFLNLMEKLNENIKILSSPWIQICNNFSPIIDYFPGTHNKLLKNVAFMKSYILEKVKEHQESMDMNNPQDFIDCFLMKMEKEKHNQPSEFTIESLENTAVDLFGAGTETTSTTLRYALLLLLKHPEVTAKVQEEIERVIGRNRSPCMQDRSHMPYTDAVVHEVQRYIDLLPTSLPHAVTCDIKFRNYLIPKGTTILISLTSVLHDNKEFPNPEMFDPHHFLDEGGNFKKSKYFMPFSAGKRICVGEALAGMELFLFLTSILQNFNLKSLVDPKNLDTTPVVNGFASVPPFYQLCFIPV
Chain of Retinoic acid receptor RXR-alpha (Homo sapiens) (P19793 whole entry, looked up): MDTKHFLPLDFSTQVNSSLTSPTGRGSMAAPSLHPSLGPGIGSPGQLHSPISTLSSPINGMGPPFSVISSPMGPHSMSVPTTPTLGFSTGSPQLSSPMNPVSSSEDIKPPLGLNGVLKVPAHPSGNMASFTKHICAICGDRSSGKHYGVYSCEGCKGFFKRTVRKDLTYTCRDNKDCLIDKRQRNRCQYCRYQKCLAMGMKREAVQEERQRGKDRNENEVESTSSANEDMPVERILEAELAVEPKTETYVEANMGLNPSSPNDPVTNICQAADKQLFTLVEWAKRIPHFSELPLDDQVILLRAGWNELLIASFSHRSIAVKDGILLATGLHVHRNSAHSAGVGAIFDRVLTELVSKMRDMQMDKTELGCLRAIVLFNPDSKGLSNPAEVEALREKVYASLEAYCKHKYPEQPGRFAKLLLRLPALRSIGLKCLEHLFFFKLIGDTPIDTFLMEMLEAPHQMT
Chain of Nuclear receptor subfamily 1 group I member 2 (Homo sapiens) (O75469 whole entry, looked up): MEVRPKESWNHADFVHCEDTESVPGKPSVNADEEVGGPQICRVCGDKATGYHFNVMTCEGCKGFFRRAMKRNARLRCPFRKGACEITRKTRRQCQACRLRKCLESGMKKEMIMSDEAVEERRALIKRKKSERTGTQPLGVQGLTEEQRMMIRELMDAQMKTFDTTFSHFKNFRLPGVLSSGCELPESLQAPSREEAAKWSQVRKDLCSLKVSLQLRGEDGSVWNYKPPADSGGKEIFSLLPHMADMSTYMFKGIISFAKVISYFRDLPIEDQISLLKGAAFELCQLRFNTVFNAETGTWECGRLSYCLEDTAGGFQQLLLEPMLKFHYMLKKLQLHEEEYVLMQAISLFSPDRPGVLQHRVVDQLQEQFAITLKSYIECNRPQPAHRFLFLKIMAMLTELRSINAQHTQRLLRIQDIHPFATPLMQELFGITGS
Chain of Luciferin 4-monooxygenase (Photinus pyralis) (P08659 whole entry, looked up): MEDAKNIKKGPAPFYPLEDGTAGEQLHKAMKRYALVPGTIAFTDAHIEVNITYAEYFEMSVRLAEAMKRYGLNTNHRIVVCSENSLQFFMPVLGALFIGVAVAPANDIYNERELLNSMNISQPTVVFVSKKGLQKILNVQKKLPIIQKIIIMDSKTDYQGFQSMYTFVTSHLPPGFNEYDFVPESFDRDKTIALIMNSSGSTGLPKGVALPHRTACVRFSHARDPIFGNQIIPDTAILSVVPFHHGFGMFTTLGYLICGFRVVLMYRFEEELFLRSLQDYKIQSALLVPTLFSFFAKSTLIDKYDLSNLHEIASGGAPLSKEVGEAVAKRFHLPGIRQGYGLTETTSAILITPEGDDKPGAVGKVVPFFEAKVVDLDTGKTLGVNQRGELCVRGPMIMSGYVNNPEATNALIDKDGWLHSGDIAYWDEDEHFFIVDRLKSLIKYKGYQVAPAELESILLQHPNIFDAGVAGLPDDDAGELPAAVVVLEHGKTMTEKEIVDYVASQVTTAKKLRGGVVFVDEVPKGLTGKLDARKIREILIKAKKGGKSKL

On to `Oc1c(I)cc(I)cc1I`, for which the Potency entry in experiment [1], in experiment [2], in experiment [3], in experiment [4], in experiment [5] and in experiment [6] was “inactive” each time. The Potency entry in experiment [7], in [8], in experiment [9], in experiment [10], in experiment [11] and in experiment [12] was “inactive” each time. In addition, the Potency entry in [14] and in experiment [15] was “inactive” throughout. The outcome in experiment [13] and in [16] was inactive. Also, the Potency in [17] is 56.4 µM (active).

`CCOC(=O)C(O)(c1ccc(Cl)cc1)c1ccc(Cl)cc1`: the Potency in experiment [1] is 49.1 µM (active); in [6], 22.1 µM (active); in experiment [7], “inactive and 38.9 µM (active)”; in experiment [8], “inactive and 43.6 µM (active)”; in experiment [18], 27.6 µM (active) and inactive; in [19], 453 nM (active) and 317 nM (active). The Potency in [17] was 10.1 µM (active) and 7.96 µM (active). The Potency result in experiment [2], in experiment [3], in experiment [4], in experiment [5], in experiment [9] and in experiment [10] was “inactive” each time. Besides, the Potency entry in experiment [14] and in experiment [15] was “inactive” each time. Besides, the result in experiment [13] and in experiment [16] was inactive.

For `c1ccc2c(c1)Sc1ccccc1N2CC1CN2CCC1CC2` (stereo not given), the Potency was 29.8 µM (active) in [1]; 29.8 µM (active) in [3]; 21.3 µM (active) in experiment [5]; 23.9 µM (active) in [7]; 19 µM (active) in experiment [8]; 23.9 µM (active) in [10]. For the same molecule, the Potency in experiment [11] and in experiment [12] was 11.9 µM (active) each time. The Potency entry in experiment [2], in experiment [14], in experiment [15] and in experiment [17] was “inactive” each time. In addition, the outcome in [16] was inactive.

On to `OCC(c1ccc(Cl)cc1)c1ccc(Cl)cc1`, for which the Potency entry in experiment [20], in experiment [2], in experiment [14] and in experiment [15] was “inactive” throughout. Moreover, the Potency in experiment [1] is 48.6 µM (active); in experiment [6] it was 34.7 µM (active); in experiment [7], 38.9 µM (active); in [8] it was 38.9 µM (active); in experiment [9], 43.6 µM (active); in experiment [19], 0.0894 µM (active). Further, the Potency in [17] was 12.6 µM (active). Besides, the result in [13] and in experiment [16] was inactive.

As to `Cc1ccc2nc3sc(=O)sc3nc2c1`, the viability change, negative = cytotoxic in experiment [1] was -9.38% [at 19 µM] (inactive); in [3], 1.63% [at 19 µM] (inactive); in experiment [11], -7.48% [at 19 µM] (inactive); in experiment [15], 2.33% [at 15.8 µM] (inactive). In addition, the activity change, negative = cytotoxicity in experiment [4] was 11.8% [at 19 µM] (inactive); in experiment [5] it was -4.88% [at 15.8 µM] (inactive); in experiment [14] it was -6.53% [at 19 µM] (inactive); in [16] it was 17% [at 15.8 µM] (inactive). Also, the activity change, negative = cytotoxic in [6] is 8.73% [at 15.8 µM] (inactive); in experiment [10], 0.198% [at 15.8 µM] (inactive). Further, the cytotoxicity in experiment [7] is -2.5% [at 15.8 µM] (inactive). Besides, the values for the cytotoxicity increase in [8] and in experiment [9] were -2.41% [at 15.8 µM] (inactive) and 4.71% [at 15.8 µM] (inactive), respectively. Also, the activation in experiment [13] is -0.0346% [at 19 µM] (inactive); in experiment [18], 20.6% [at 19 µM] (inactive). For the same molecule, the Potency in experiment [19] was 16.9 µM (active).

On to `CCN(CC)C(=O)Cl`, for which the Potency entry in experiment [20], in experiment [1], in experiment [2], in experiment [3], in experiment [4] and in experiment [5] was “inactive” each time. Moreover, the Potency result in [6], in [7], in experiment [8], in experiment [9], in experiment [10] and in experiment [11] was “inactive” in each case. Also, the Potency result in experiment [12], in experiment [14], in [15], in experiment [18], in experiment [19] and in experiment [17] was “inactive” throughout. Besides, the outcome in [13] and in experiment [16] was inactive.

On to `Nc1ccc(Cl)cc1[N+](=O)[O-]`, for which, in experiment [20], the Potency result is “inactive”.

Regarding `O=C1C(I)=CC(=C(c2cc(I)c(O)c(I)c2)c2ccccc2C(=O)O)C=C1I`, the Potency entry in [20], in [3], in [4], in [5], in experiment [6] and in [7] was “inactive” each time. Also, the Potency entry in experiment [8], in experiment [9], in experiment [10], in [11], in experiment [12] and in experiment [14] was “inactive” throughout. Also, in [15], the Potency result is “inactive”. For the same molecule, the result in experiment [13] and in experiment [16] was inactive. Also, the Potency in experiment [18] is 11.9 µM (active); in experiment [19], 13.8 µM (active); in [17] it was 3.89 µM (active).
